The values below come from ChEMBL document CHEMBL3988442, “University of Dundee, Small-Polar-MMV Screening Library” (2021).

Structures are written as SMILES. For some of these results: Results with a measured potency or affinity are listed apart.

The target of experiment [1] is T1, Methionyl-tRNA synthetase, putative (Leishmania donovani (strain BPK282A1)) (UniProt E9BF75).
T1 sequence (whole entry): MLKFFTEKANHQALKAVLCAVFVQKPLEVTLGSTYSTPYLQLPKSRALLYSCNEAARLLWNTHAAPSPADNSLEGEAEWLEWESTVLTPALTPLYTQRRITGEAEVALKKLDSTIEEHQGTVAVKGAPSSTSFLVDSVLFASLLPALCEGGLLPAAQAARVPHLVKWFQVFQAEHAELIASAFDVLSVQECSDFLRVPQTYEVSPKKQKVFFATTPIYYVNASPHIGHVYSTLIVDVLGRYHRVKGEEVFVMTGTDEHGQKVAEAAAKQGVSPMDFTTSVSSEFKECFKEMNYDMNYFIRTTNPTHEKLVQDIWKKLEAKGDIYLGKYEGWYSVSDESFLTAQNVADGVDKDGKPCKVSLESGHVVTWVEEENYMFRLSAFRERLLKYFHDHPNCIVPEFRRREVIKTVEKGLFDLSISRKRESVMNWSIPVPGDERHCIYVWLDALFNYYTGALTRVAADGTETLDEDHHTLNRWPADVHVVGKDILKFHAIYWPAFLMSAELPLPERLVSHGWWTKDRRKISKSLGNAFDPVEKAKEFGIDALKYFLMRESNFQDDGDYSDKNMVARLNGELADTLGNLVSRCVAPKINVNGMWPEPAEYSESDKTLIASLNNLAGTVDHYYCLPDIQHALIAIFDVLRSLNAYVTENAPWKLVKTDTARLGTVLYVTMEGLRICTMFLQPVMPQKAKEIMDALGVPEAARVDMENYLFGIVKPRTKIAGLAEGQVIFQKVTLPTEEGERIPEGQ
As to the kind of experiment: Leishmania donovani Methionine tRNA synthetase (LdMetRS):v7. Dose response assay. The arrangement: conc 80 nM, time 150 minutes. It counts as functional.

Experiment [2] has as its target Protein translocase subunit SecA (Escherichia coli (strain K12)) (UniProt P10408). Put plainly: Assay to Identify E. coli SecA ATPase Inhibitors. Also on record: scale not given: direction of the effect not stated beside the values. It counts as functional. The note with it: 30 µM.
The target of experiment [3] is T2, Ubiquitin-activating enzyme e1, putative (Leishmania donovani (strain BPK282A1)) (UniProt E9BSI1).
T2 sequence (whole entry): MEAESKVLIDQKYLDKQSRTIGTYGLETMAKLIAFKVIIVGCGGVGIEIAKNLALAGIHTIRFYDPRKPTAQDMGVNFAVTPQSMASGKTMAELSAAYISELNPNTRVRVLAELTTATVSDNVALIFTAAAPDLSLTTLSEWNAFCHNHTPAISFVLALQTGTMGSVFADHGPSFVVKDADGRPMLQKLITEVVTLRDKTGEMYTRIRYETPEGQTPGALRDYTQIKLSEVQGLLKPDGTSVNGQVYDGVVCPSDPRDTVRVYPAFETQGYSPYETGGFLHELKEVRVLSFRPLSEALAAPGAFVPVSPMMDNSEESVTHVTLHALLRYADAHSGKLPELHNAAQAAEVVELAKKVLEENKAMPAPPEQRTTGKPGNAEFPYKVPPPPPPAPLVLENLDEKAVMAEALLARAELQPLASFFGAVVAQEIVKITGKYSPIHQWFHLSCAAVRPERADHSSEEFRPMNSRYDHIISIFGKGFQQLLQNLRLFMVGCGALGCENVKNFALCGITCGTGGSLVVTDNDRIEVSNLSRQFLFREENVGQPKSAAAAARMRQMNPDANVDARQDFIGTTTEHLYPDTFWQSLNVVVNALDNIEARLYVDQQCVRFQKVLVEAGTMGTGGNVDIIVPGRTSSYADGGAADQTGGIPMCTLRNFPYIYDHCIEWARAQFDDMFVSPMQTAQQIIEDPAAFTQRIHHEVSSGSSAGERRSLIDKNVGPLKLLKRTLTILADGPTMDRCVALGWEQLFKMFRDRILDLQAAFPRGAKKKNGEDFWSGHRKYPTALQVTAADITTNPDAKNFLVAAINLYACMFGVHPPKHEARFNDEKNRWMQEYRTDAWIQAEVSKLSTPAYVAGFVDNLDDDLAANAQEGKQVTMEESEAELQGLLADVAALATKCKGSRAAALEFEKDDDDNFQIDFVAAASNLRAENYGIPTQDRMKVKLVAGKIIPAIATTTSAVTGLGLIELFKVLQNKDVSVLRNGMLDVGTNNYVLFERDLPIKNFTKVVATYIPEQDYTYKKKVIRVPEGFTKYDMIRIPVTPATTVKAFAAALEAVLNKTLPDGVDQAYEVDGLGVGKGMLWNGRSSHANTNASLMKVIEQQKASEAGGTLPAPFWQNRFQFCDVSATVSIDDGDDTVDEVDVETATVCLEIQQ
Put plainly: Leishmania donovani Ubiquitin Activating Enzyme (LdE1). As to conditions: 30 µM. It counts as functional. Also on record: scale not given: direction of the effect not stated beside the values.

Experiment [4] deals with T3, Aspartate--tRNA(Asp/Asn) ligase (Mycobacterium tuberculosis (strain ATCC 25618 / H37Rv)) (UniProt P9WFW3).
T3 sequence (whole entry): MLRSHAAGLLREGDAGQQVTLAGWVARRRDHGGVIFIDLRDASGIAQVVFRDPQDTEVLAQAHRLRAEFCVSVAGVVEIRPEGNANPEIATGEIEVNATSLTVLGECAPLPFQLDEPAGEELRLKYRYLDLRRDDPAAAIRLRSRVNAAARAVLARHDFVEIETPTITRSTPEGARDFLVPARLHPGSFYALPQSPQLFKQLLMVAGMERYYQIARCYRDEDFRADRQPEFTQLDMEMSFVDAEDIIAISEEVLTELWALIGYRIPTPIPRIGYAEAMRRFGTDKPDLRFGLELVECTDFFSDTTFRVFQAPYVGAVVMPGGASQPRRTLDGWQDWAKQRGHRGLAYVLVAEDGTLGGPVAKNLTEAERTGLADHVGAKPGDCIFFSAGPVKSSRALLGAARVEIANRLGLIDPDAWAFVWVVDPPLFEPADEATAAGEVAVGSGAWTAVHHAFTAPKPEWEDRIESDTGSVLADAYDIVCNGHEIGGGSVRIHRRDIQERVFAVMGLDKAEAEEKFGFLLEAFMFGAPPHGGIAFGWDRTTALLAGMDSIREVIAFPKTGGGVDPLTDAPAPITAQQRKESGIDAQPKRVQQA
As to the kind of experiment: Assay for Asp RNA synthetase-1 from Mycobacterium tuberculosis. The arrangement: scale not given: direction of the effect not stated beside the values. It counts as functional. As to conditions: 30 µM.

The target in experiment [5] is AMP-activated protein kinase, AMPK (Homo sapiens) (UniProt P54646+O43741+P54619+Q9UGJ0+Q9Y478+Q13131+Q9UGI9). Put plainly: AMP-dependent Kinase enzyme assay. An in vitro enzyme assay that detects ADP turnover that is directly proportional to AMPK activity. This uses naive AMPK that is activated during the assay with MK-8722. The note with it: 30 µM. Also on record: scale not given: direction of the effect not stated beside the values. The class given is functional.

Experiment [6] has as its target Sialic acid-binding Ig-like lectin 9 (Homo sapiens) (UniProt Q9Y336). As to the kind of experiment: Hs-Siglec9 ALPHAscreen SOP 20170721. The arrangement: scale not given: direction of the effect not stated beside the values. As to conditions: 10 µM. Background: Alpha assays give light when donor and acceptor beads are brought close together.
In a further experiment the test system is Trypanosoma cruzi. Put plainly: Trypanosoma cruzi phosphomannomutase and mannose-1-phosphate guanylyltransferase assay. The arrangement: scale not given: direction of the effect not stated beside the values. It counts as functional. The note with it: 10 µM.
The target of experiment [7] is T4, Arginase-2, mitochondrial (Homo sapiens) (UniProt P78540).
T4 sequence (whole entry): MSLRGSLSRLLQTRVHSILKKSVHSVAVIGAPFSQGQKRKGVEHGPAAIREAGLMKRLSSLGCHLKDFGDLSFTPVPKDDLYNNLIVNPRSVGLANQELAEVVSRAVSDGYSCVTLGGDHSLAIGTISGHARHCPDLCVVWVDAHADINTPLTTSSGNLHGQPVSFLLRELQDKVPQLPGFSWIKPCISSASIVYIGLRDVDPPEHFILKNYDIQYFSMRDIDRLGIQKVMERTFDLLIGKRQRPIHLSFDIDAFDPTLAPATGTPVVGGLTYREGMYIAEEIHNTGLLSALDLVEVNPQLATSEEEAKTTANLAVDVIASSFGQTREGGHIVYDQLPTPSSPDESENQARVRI
Put plainly: in vitro enzyme assay to detect the production of urea directly proportional to the activity of Arginase II. The class given is functional. The arrangement: scale not given: in the data most compounds retested in dose-response had high values. The note with it: 33.3 µM.

In experiment [8] the target is T5, Proteasome subunit beta (Trypanosoma cruzi) (UniProt O96673).
T5 sequence (whole entry): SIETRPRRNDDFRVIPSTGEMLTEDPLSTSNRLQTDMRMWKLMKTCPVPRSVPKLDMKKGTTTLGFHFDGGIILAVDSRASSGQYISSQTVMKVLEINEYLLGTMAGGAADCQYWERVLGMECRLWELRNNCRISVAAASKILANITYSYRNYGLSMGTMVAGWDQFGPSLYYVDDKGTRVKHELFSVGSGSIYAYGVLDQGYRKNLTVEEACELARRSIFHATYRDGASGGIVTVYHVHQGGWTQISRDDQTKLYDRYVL
Put plainly: Trypanosoma cruzi proteasome chymotrypsin-like activity (TcProtChymo) assay. The arrangement: scale not given: in the data most compounds retested in dose-response had high values. The note with it: 9.37 µM. The class given is functional.

A further experiment is filed under the species Homo sapiens. Put plainly: To identify inhibition of the IFN signalling (Jak-Stat) pathway via expression of an eGFP reporter gene under the control of an IFN-stimulated response element (ISRE) containing MxA promoter. Also on record: scale not given: direction of the effect not stated beside the values. The class given is functional. As to conditions: 30 µM.

The target in experiment [9] is Shiga toxin 2 (Escherichia coli O157:H7) (UniProt P09385+P09386). Put plainly: E. coli 0.157:H7 Shiga Toxin SOP - stx2 screening assay. It counts as functional. The arrangement: scale not given: direction of the effect not stated beside the values. The note with it: 30 µM.
In experiment [10] the target is T6, Tyrosyl-tRNA synthetase, putative (Trypanosoma cruzi (strain CL Brener)) (UniProt Q4DSP6).
T6 sequence (whole entry): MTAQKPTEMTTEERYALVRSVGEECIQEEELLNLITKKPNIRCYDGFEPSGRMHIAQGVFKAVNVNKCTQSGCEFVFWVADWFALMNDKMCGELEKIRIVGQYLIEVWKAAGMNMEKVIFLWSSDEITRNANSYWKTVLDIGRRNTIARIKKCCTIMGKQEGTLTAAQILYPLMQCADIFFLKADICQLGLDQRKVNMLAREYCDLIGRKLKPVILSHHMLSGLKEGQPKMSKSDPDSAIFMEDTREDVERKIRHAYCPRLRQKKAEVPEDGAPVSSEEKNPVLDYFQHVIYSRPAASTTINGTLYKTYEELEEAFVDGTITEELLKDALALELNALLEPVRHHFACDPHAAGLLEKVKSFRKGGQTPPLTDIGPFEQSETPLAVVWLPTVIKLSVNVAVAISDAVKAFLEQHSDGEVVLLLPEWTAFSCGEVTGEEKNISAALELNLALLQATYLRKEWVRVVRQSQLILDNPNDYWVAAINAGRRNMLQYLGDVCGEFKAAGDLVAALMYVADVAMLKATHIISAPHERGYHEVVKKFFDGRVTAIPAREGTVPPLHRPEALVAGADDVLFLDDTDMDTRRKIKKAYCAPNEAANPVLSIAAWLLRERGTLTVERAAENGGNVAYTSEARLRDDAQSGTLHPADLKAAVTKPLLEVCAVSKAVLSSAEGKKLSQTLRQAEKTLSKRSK
As to the kind of experiment: Trypanosoma cruzi tyrosyl tRNA synthetase (TcYRS) _High Tyrosine SOP. The class given is functional. The arrangement: scale not given: in the data most compounds retested in dose-response had high values. The note with it: 30 µM.

For experiment [11], the target named is T6, Tyrosyl-tRNA synthetase, putative (Trypanosoma cruzi (strain CL Brener)). As to the kind of experiment: Trypanosoma cruzi tyrosyl tRNA synthetase (TcYRS) SOP. It counts as functional. The arrangement: scale not given: direction of the effect not stated beside the values. The note with it: 30 µM.
Experiment [12] has as its target Chromo domain-containing protein 1 (Saccharomyces cerevisiae (strain ATCC 204508 / S288c) (Baker's yeast)) (UniProt P32657). Put plainly: ScCHD-1 Enzyme Inhibition Assay. The class given is functional. The arrangement: scale not given: in the data most compounds retested in dose-response had high values. As to conditions: 30 µM.

Chromo domain-containing protein 1 (Saccharomyces cerevisiae (strain ATCC 204508 / S288c) (Baker's yeast)), sequence (P32657 whole entry, the tested form may be a part): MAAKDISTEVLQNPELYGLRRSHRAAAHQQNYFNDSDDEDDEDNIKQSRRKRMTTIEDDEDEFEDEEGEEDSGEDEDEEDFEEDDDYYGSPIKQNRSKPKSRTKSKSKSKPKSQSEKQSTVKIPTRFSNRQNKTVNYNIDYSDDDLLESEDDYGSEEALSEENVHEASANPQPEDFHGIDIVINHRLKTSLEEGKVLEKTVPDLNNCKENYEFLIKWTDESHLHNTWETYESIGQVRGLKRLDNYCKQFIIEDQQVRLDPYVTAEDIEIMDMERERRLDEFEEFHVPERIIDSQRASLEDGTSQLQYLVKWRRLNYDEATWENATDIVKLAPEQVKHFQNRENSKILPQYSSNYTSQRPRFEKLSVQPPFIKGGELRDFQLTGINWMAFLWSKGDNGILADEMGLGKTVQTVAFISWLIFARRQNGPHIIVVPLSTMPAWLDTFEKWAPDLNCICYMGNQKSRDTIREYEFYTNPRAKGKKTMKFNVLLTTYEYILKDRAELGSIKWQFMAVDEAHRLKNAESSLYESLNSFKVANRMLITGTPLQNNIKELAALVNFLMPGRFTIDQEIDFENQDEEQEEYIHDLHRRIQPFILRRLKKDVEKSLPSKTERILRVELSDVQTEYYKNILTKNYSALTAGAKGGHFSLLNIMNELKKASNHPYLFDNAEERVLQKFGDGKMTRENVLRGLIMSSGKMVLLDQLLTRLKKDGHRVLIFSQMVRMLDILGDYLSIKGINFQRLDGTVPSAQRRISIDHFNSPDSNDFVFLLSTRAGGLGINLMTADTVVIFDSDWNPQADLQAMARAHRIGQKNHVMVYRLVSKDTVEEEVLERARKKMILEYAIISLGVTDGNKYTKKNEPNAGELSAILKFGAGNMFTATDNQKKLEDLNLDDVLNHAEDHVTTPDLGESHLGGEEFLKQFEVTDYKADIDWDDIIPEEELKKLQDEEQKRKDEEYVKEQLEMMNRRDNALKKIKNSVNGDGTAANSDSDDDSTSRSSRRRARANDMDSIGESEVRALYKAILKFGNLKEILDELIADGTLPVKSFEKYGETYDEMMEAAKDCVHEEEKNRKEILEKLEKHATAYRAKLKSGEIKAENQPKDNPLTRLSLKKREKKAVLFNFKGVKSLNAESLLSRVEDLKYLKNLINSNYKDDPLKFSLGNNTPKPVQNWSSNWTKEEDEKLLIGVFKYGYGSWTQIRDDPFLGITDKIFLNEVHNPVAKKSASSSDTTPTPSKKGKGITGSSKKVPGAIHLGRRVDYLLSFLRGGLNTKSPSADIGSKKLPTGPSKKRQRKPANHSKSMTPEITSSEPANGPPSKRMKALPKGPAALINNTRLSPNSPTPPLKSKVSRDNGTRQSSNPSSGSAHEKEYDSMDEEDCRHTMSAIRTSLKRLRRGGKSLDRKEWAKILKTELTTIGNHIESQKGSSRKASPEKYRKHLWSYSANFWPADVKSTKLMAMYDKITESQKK
Sialic acid-binding Ig-like lectin 9 (Homo sapiens), sequence (Q9Y336 whole entry): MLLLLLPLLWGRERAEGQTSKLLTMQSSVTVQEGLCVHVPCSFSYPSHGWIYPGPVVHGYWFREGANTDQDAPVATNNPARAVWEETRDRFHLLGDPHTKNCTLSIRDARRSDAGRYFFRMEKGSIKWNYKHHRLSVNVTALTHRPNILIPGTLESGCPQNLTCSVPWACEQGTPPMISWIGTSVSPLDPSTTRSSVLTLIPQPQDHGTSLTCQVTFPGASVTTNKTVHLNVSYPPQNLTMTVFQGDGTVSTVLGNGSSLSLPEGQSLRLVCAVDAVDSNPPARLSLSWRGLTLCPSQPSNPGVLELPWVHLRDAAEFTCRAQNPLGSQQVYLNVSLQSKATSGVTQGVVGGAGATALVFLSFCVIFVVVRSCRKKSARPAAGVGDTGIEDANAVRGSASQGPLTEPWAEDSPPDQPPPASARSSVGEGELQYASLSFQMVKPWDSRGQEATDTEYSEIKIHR
Protein translocase subunit SecA (Escherichia coli (strain K12)), sequence (P10408 whole entry): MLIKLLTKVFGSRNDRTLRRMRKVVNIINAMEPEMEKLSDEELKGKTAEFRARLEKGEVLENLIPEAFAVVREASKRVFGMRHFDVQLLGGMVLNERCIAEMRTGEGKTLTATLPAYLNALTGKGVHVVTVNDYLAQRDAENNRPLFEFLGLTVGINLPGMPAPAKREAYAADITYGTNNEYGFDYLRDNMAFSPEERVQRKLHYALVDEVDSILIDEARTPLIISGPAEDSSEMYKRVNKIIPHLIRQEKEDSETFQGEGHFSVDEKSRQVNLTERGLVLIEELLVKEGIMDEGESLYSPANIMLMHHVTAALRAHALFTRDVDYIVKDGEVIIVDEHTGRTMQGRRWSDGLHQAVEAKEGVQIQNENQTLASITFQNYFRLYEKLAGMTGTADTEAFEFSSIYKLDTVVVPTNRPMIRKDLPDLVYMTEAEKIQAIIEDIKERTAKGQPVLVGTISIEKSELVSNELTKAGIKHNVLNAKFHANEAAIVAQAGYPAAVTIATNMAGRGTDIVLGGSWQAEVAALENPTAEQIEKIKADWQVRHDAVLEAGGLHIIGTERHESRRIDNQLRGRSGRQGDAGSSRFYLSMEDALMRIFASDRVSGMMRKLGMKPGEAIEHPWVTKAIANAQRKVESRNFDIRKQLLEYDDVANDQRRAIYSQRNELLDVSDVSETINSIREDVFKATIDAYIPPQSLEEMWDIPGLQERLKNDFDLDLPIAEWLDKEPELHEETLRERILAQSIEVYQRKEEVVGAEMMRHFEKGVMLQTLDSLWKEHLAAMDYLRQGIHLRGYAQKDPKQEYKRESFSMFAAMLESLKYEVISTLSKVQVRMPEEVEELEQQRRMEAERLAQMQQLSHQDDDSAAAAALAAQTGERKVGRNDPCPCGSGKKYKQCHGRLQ

Regarding `NC1CC1c1ccc(Cl)cc1Cl` (stereo unspecified), the PXC50 in experiment [1] (MAX_EFFECT 19.58174905) and in experiment [1] (MAX_EFFECT 31.74946004) was < 3 in each case.
For `O=C1CC2(CCN(Cc3ccccn3)C2)CN1c1cncnc1` (stereo unspecified), the Percent Effect in [2] was -0.821%; in experiment [3], 0%; in experiment [4], -1.45%; in [5], 2.73%; in experiment [6] it was -3.03%; with Trypanosoma cruzi, -1.66%. Moreover, the Percent Effect in experiment [7] was 0.319%; in experiment [8], 16.1%; in the experiment filed under Homo sapiens, -0.29%; in experiment [9] it was -1.07%; in experiment [10] it was 2.16%; in experiment [11] it was 5.13%. The Percent Effect in experiment [12] stood at 5.33%.
Consider `c1ccc(OC[C@H]2CCC[C@]23CN(Cc2nccs2)CCO3)nc1`, for which the Percent Effect was 1.87% in experiment [2]; 0% in experiment [3]; -0.162% in [4]; -19.9% in [5]; 5.02% in [6]; -2.36% with Trypanosoma cruzi. Moreover, the Percent Effect in [7] is -15.2%; in [8], 3.08%; in the experiment filed under Homo sapiens, 34.4%; in [9] it was -11.8%; in experiment [10] it was 1.06%; in experiment [11], 3.85%. For the same compound, the Percent Effect in experiment [12] was 3.38%.
Take `COC(=O)Nc1cc(Cl)cc(Cl)c1`: the PXC50 in experiment [1] (MAX_EFFECT 8.423326134) and in experiment [1] (MAX_EFFECT 23.76425856) was < 3 throughout.
For the compound `Clc1ccccc1Nc1ncnc(-n2cccc2)n1`, the PXC50 in experiment [1] (MAX_EFFECT 8.148148148) was < 4.
